The sample as a whole holds a higher share of hits than the screen did.
HTT aggregate: reduces HttQ103-GFP aggregates in PC12 cells; Potency, µM (doses to about 46.1 µM), hits mostly inhibitors; PC12 HttQ103-GFP aggregates, Acumen cytometry, 40 h; 1.1% of 220,000 active; note: nearly all actives have a fitted effect of over 60% in size
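Huntingtin Q103 exon 1–GFP aggregates in induced PC12 cells (100 nM tebufenozide) were quantified by cytometry from lysates, with compounds dosed in titration.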
HTT ATP protect: Huntington cell model cytoprotection by ATP luminescence; PC12 HTT-Q103 induced, cytoprotection, ATP luminescence, 40 h; Potency, µM (doses to about 56.4 µM), most hits filed as activators; 0.14% of 230,000 active; note: nearly all actives have a fitted effect of over 45% in size
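Readout: ATPlite luminescence (ATP level). Model: stable PC12, inducible Htt exon1 Q103-GFP. Inducer: tebufenozide, 100 nM final. Compounds: dose series. No G418 in medium.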
PNC assembly inh: blocks assembly of the perinucleolar compartment. PC3M PTB-GFP, PNC prevalence imaging, 16 h; active compounds read low. activity change (PNC), negative = inhibition, % at 10 µM. 3.1% of 140,000 active. AID 2417;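 active = readout at or below -70, meaning at least 70% loss of cells showing the perinucleolar compartment, a nuclear body marking cancer cells; inconclusive = readout between -30 and a set limit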
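Compounds are pinned in duplicate onto adhered PC3M cells stably expressing GFP-tagged PTB and incubated 16 h at 37 C. Cells are then fixed, nuclei stained with Hoechst, and PNC-positive cells counted.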
Of the large screens only hits and unclear results are named; the others gave an inactive call; ! = a repeat was not active. Unless noted, calls come from the whole dose curve; as a rule, active = well fitted curve in the direction sought with a large enough effect; inconclusive = small, poorly fitted or top-dose-only effect, or another doubt; inactive = no such curve, though single readings can be large; an effect the other way counts as inactive or inconclusive.

Cc1sc2ncnc(NCCN3CCOCC3)c2c1C	HTT aggregate 11µM, PNC assembly inh inconclusive
CCC(=O)Oc1ccc(NC(=O)CSCc2ccccc2)cc1	HTT aggregate inconclusive (no result: PNC assembly inh)
CC(C)C(=O)Nc1cccc(-c2cnc3ccccc3n2)c1	PNC assembly inh -96
CC(=O)c1c(C)[nH]c(C(=O)CSc2ncnc3sc(-c4ccccc4)cc23)c1C	none
COc1ccccc1C1CC(=O)Nc2cc3c(cc21)OCCO3 (centres undefined)	PNC assembly inh -100.7
Oc1cccc2ccc(Nc3ccccn3)nc12	HTT aggregate 3.55µM
CCC1CCCCN1C(=O)CSc1nnc(-c2ccc3c(c2)OCCO3)o1 (centres undefined)	PNC assembly inh -107
c1csc(-c2nn3c(-c4ccncc4)nnc3s2)c1	PNC assembly inh inconclusive
CS(=O)(=O)N1CCN(C2Cc3ccccc3C2)CC1	none
NC(=O)CC(NC(=O)Cc1ccc(Br)cc1)c1ccc(NCc2cc(F)ccc2F)c([N+](=O)[O-])c1 (centres undefined)	none (no result: PNC assembly inh)
CCCCSc1nc2[nH]ncc2c(=O)[nH]1	PNC assembly inh inconclusive
Cc1c(CNC2CCCC(C)C2C)c(C(=O)O)c(C)n1Cc1ccccc1 (centres undefined)	PNC assembly inh inconclusive
Cc1cccc(NS(=O)(=O)c2ccc(C)c(C(=O)OCC(=O)Nc3cc(C)on3)c2)c1	PNC assembly inh -100
Cc1sc(-c2ccncc2)nc1OC(=O)c1cc(Cl)cc(Cl)c1	none
COc1ccc(NC(=O)CSc2nnnn2C2CCCC2)cc1	none (no result: PNC assembly inh)
O=C(CCc1ccc(S(=O)(=O)N2CCOCC2)cc1)N/N=C/c1ccc(F)cc1F	none (no result: PNC assembly inh)
C=CCN1C(c2ccccc2)=CS/C1=C(/C#N)c1nnc(N2CCOCC2)n1-c1ccccc1	none
O=C1C(Nc2ccc(O)cc2)=C/C(=N/S(=O)(=O)c2cccs2)c2ccccc21	HTT aggregate 2.5µM (no result: PNC assembly inh)
CC(/C=N\N1CCN(c2ccc(Cl)cc2)CC1)=C\c1ccccc1	HTT ATP protect 3.2µM
CCOc1cc(/C=C(\C#N)C(=O)NCC2CCCO2)ccc1OCC(N)=O (centres undefined)	none (no result: PNC assembly inh)
CC(=O)c1ccc(NC(=O)C(C)OC(=O)c2ccc(NS(=O)(=O)c3ccc(F)c(F)c3)cc2)cc1 (centres undefined)	PNC assembly inh -100 (no result: HTT ATP protect)
N#C/C(=C/c1ccc(N2CCCCC2)o1)C(=O)Nc1ccc(Cl)cc1	HTT aggregate inconclusive, PNC assembly inh -123
O=C(COC(=O)c1ccccc1)Nc1cccc(S(=O)(=O)NC2=NCCCCC2)c1	none
Cc1cnc(C(=O)Nc2ccc(N3CCCCC3)cc2)cn1	none (no result: PNC assembly inh)
CCc1ccc2[nH]c(=O)c(CN(CCCN3CCOCC3)C(=O)Nc3ccc(F)cc3)cc2c1	none
O=C(C(=O)N1CCN(c2ccccc2F)CC1)c1c[nH]c2ccccc12	none (no result: PNC assembly inh)
O=C(c1cccs1)N1CCN(CCCc2ccccc2)CC1	none
CCOC(=O)N1CCC(NC(=O)CCN2C(=O)C3C4C=CC(C4)C3C2=O)CC1 (centres undefined)	PNC assembly inh -101.5
COc1ccc2[nH]cc(CCNc3cc(-c4cccnc4)ncn3)c2c1	none (no result: HTT aggregate, PNC assembly inh)
CCOC(=O)C1CCN(C(=O)c2ccc(Br)o2)CC1	none
Cc1ccc(S(=O)(=O)NC(=O)NC2CCCCCCC2)cc1	none (no result: PNC assembly inh)
C=CCN=C(NC#N)SCC(=O)NCc1ccccc1	none
COc1ccc(C2C(Oc3ccccc3)C(=O)N2c2cc(C)ccc2C)cc1OC (centres undefined)	PNC assembly inh -89.0
O=C(O)CCCCC1SCC2NC(=O)NC21 (centres undefined)	HTT ATP protect 12.6µM!
CCCCSc1nc(N)c(C#N)c(-c2cccs2)c1C#N	HTT aggregate 35µM, PNC assembly inh inconclusive
Cc1ccc(S(=O)(=O)n2c3ccc(F)cc3c3nc(C)sc32)cc1	none
Cc1nc(-c2ccc(NS(C)(=O)=O)cc2)cs1	PNC assembly inh -80.5
COc1cc(C(=O)NC(=S)Nc2ccccc2[N+](=O)[O-])cc(OC)c1OC	none (no result: PNC assembly inh)
CCn1nnnc1SCC(=O)Nc1nc2ccc(OC)cc2s1	PNC assembly inh -100
O=C1CN(C(=O)/C=C/c2ccco2)c2ccccc2N1	none (no result: PNC assembly inh)
COc1ccccc1NC(=O)CN1CCN(CC(=O)Nc2ccc3c(c2)OCCO3)CC1	none
Cc1ccc(-c2nnn(CC(=O)NCCc3ccc4c(c3)OCO4)n2)cc1	HTT aggregate inconclusive (no result: PNC assembly inh)
COc1ccc(NC2(c3ccccc3)OC(=O)c3ccccc32)cc1 (centres undefined)	none (no result: PNC assembly inh)
COC(=O)c1ccc2c(c1)C(C)(C)C(/C=C/c1ccc(O)cc1)=[N+]2C	PNC assembly inh inconclusive
O=C(CSc1ccc(-c2ccncc2)nn1)c1ccc(Cl)cc1	none (no result: PNC assembly inh)

High-throughput results deposited in PubChem BioAssay by National Center for Advancing Translational Sciences (NCATS).
